Assay outcomes as filed in PubChem.
Shown is part of a subset that was picked to be rich in hits.
KDM5B inhibitor – inhibitors of human KDM5B histone demethylase; Q9UGL1; Potency, µM (highest dose often 57.7 µM), usual class: inhibitors; KDM5B demethylase, FDH-coupled NADH fluorescence (FDH is formaldehyde dehydrogenase); 220,000 compounds, 2.6% hits; AID 1347165; active = well fitted inhibition curve with a large enough effect; also: 0% is about no effect; nearly all actives have a fitted effect of over 70% in size
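KDM5BΔAP (200 nM final) in 50 mM HEPES pH 7.5, 0.01% Tween-20 was preincubated 10 min at RT with compound over a concentration range. Substrate mix (H3K4me3 12.5 µM, α-KG 25 µM, Fe²⁺, ascorbate, NAD⁺, FDH) was added, and NADH fluorescence change over 30 min gave dose-response curves.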
Active calls of the source: *. Potency is read from the fitted curve at half-maximal effect.

`CC(C)CCNC(=O)c1cccc(C#N)c1` gave KDM5B inhibitor inactive.
`COCCNC(=O)c1c(-c2ccc(F)cc2)noc1[C@H](C)O` gave KDM5B inhibitor inactive.
`COc1cccc(-c2noc(N3CCCC3)n2)c1OC` gave KDM5B inhibitor inactive.
For O=C(c1nc(-c2cccc(C(F)(F)F)c2)c2cnccn12)N1CCOCC1 the results were KDM5B inhibitor 10µM*.
Screening CCNC(=O)N1CCc2c(c(-c3nncn3-c3ccccc3)nn2C)C1 returned KDM5B inhibitor inactive.
`COc1ccc(N2CC(c3noc(-c4cccc(F)c4)n3)CC2=O)cc1` (stereo unspecified) gave KDM5B inhibitor inactive.
Screening Cn1ccnc1CN1CCN(c2nccc(-c3cccnc3)n2)CC1 returned KDM5B inhibitor inactive.
Screening O=C(Cc1csc(-c2ccccc2)n1)N[C@H](c1ccccn1)C1CC(O)C1 (stereo partly specified) returned KDM5B inhibitor 25.1µM*.
`CCOc1cc(C)c(Cl)cc1S(=O)(=O)NCCO` gave KDM5B inhibitor inactive.
`Cn1ccc2c(C(=O)NCc3cccnc3)nc(-c3cnn(Cc4ccccc4)c3)cc21` gave KDM5B inhibitor inactive.
For C=CCNC(=O)[C@@H]1Cc2cn(CC=C)c3cccc(c23)[C@H](CC(C)C)N1 the results were KDM5B inhibitor inactive.
For CCCC(C(=O)NC1CCCCC1)(c1ccccc1)c1ccccc1 the results were KDM5B inhibitor inactive.
`O=C(Cn1cccc1-c1nc(-c2ccc3c(c2)OCO3)no1)N1CCCc2ccccc21` gave KDM5B inhibitor 31.6µM*.
Screening CCCCNC(=O)c1ccc2c(c1)n(Cc1cccc(OC)c1)c(=O)c1ccnn12 returned KDM5B inhibitor 35.5µM*.
COc1ccc(-c2nc(-c3nnn4c3COC(c3ccc(Cl)cc3)C4)no2)cc1OC (stereo unspecified) was read as KDM5B inhibitor 28.2µM*.
For CN(C)C1CCN(c2ncc(C(C)(C)C(=O)O)c(N3CCOCC3)n2)C1 (stereo unspecified) the results were KDM5B inhibitor inactive.
Screening COc1ccc(-c2cc3c(=O)n(CCNC(=O)c4ccsc4)ccn3n2)cc1 returned KDM5B inhibitor 22.4µM*.
For Cc1cnc(NC(=O)C(C)(C)Oc2ccc(Cl)cc2)s1 the results were KDM5B inhibitor inactive.
Screening CC(C)(C)c1ccc(-c2nc(C3CC(=O)N(c4ccc(F)cc4)C3)no2)cc1 (stereo unspecified) returned KDM5B inhibitor inactive.
C/C(=N\NC(=O)Cc1cccs1)c1cccc2ccccc12 was read as KDM5B inhibitor inactive.
CN1CCOc2c(C(=O)NCc3cnn(C)c3)cc(-c3ccccc3)cc21 was read as KDM5B inhibitor 39.8µM*.
CC(C)c1cc(C(=O)N[C@@H]2COCC[C@@H]2Oc2cccc(F)c2)nc(N)n1 was read as KDM5B inhibitor 28.2µM*.
Cc1nc(CN2CC3(CCN(C)C3)c3cc(C(=O)Nc4ccccc4)ccc32)cs1 (stereo unspecified) was read as KDM5B inhibitor inactive.
O=C1Nc2ccc(-c3ccc(Cl)cc3)cc2C(=O)N2CCN(C(=O)c3cccs3)C[C@H]12 was read as KDM5B inhibitor inactive.
COc1ccc(C(=O)NCCc2noc(-c3ccncc3)n2)cn1 was read as KDM5B inhibitor inactive.
For CC(=O)Nc1ccc(SCCCC(=O)c2cccs2)cc1 the results were KDM5B inhibitor inactive.
For O=C(/C=C/c1ccc(Cl)cc1Cl)N[C@@H]1C[C@H]2CC[C@@H]1C2 the results were KDM5B inhibitor inactive.
`CC(C)N(Cc1ccccc1)C(=O)COc1ncnc2c(Cl)cc(Cl)cc12` gave KDM5B inhibitor inactive.
CC(C)NC(=O)c1onc(-c2ccc(Cl)cc2)c1[C@H](C)O was read as KDM5B inhibitor inactive.
Screening CCOc1ccc(-c2cccc(NS(=O)(=O)c3cc(OC)ccc3OC)c2)nn1 returned KDM5B inhibitor inactive.
For Cc1[nH]c2nc3ccccc3n2c(=O)c1Cc1ccccc1Cl the results were KDM5B inhibitor inactive.
For CN1CCCC2(C1)CN(Cc1cccnc1)c1ccc(C(=O)Nc3ccc(F)cc3)cc12 (stereo unspecified) the results were KDM5B inhibitor inactive.
`COc1ccc(S(=O)(=O)Nc2cc3c(cc2SC2CCCCC2)n(C)c(=O)n3C)cc1` gave KDM5B inhibitor inactive.
Screening O=C(OCC(=O)c1c[nH]c2ccccc12)c1cccs1 returned KDM5B inhibitor inactive.
For Cn1nc(-c2nncn2CC2CC2)c2c1CCN(C(=O)c1nn(C)c3ccccc13)C2 the results were KDM5B inhibitor inactive.
Screening Cc1ccc(C(C)Nc2ncccc2-c2nc(-c3cccc(C)c3)no2)cc1 (stereo unspecified) returned KDM5B inhibitor inactive.
O=C1Cc2c(-c3cccc(CO)c3)n[nH]c2CN1c1ccccc1 was read as KDM5B inhibitor inactive.
Cc1cccc(C)c1-c1nc(C(=O)N2CCCC2)n2ccccc12 was read as KDM5B inhibitor 39.8µM*.
